Test results reported in PubChem BioAssay (NCATS).
Results filed as inconclusive are left out. Where a call stands in place of a potency, no number is given. More than one record can exist for a structure, and the calls need not agree. Calls of active or inactive are those of the source. Unless noted, calls come from the whole dose curve; as a rule, active = well fitted curve in the direction sought with a large enough effect; inconclusive = small, poorly fitted or top-dose-only effect, or another doubt; inactive = no such curve, though single readings can be large; an effect the other way counts as inactive or inconclusive.

Legend:
[1] = molecular target: Beta-2 adrenergic receptor (Homo sapiens) (UniProt P07550); experiment: qHTS validation assay of beta-arrestin-biased ligands of beta2-adrenergic receptor (AID 485366)
How it was run: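 Agonism was measured as beta-arrestin recruitment to recombinant beta2-AR, releasing tTA to drive luciferase. Cells were exposed for 18 hr at 37 degrees C to a series up to 46 microM. %Activity from corrected luminescence gave concentration-response curves.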

[2] = molecular target: ATP-dependent 6-phosphofructokinase (Trypanosoma brucei brucei) (UniProt O15648); experiment: qHTS Validation Assay to Find Inhibitors of T. brucei phosphofructokinase (AID 485368)
How it was run: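 ADP-Glo luminescence, two-step: residual ATP depleted, then ADP converted to ATP for luciferase. Enzyme 1.25 nM, F6P 0.5 mM, ATP 0.1 mM, pH 8.0 TEA buffer, 45 min RT. Curves fitted and classed by quality and efficacy.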

[3] = Quantitative high throughput screen for delayed death inhibitors of the malarial parasite plastid, 96 hour incubation (AID 488745); note: nearly all actives have a fitted effect of over 70% in size; note: potency is the fitted concentration of half-maximal effect
How it was run: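 Two-generation (96 h) exposure of luciferase-reporter P. falciparum in erythrocytes, 2% hematocrit, 0.1% parasitemia final, 37 C, 5% CO2, RPMI 1640 with 0.5% Albumax. Growth inhibition scored by reduced luminescence.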

[4] = Quantitative high throughput screen for delayed death inhibitors of the malarial parasite plastid, 48 hour incubation (AID 488752); note: nearly all actives have a fitted effect of over 65% in size; note: potency is the fitted concentration of half-maximal effect
How it was run: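 Cultures: infected erythrocytes at final 2% hematocrit and 0.1% parasitemia in Albumax-supplemented RPMI. Parasites express integrated firefly luciferase. Incubation with compound lasts 48 h before luminescent detection of remaining reporter activity.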

[5] = molecular target: Thioredoxin reductase 1, cytoplasmic (Rattus norvegicus) (UniProt O89049); experiment: qHTS Assay for Substrates of Mammalian Selenoprotein Thioredoxin Reductase 1 (TrxR1) (AID 488772);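 note: series mostly up to about 57 µM; a drop in NADPH fluorescence below the no-compound background marks a TrxR1 substrate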
How it was run: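 In this dual-purpose format, potential substrates are identified from the first fluorescence read after selenite addition, not from the 8-minute delta. Rat enzyme is preincubated with NADPH and then with compound at ~22 deg C.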

[6] = molecular target: Thioredoxin reductase 1, cytoplasmic (Rattus norvegicus) (UniProt O89049); experiment: qHTS Assay for Inhibitors of Mammalian Selenoprotein Thioredoxin Reductase 1 (TrxR1) (AID 488773); conditions: Potency: inhibition;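 note: drop in NADPH fluorescence over an 8 min run after selenite addition; series mostly up to about 57 µM; nearly all actives have a fitted effect of over 40% in size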
How it was run: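 Inhibition is scored from the loss of NADPH fluorescence between first and last reads of an 8-min kinetic run. Selenite (400 uM) was the substrate, added after 15 min compound preincubation at room temperature.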

[7] = molecular target: Flap endonuclease 1 (Homo sapiens) (UniProt P39748); experiment: qHTS Validation Assay for the Inhibitors of Human Flap endonuclease 1 (FEN1) (AID 488816)
How it was run: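 Enzyme reagent 10 nM; cpds pinned; 15 min RT preinc.; substrate 50 nM final; reads t=0 and 15 min; no-enzyme buffer wells as neg. control; normalized data, 4-parameter Hill fit.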

[8] = molecular target: M-phase phosphoprotein 8 (Homo sapiens) (UniProt Q99549); experiment: qHTS Validation Assay for Inhibitors for MPP8 Chromodomain Interactions with Methylated Histone Tails (AID 488949); note: nearly all actives have a fitted effect of over 55% in size; note: potency is the fitted concentration of half-maximal effect
How it was run: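 Disruption of the preformed MPP8–trimethyl-H3K9 peptide complex (both 50 nM, 30 min, RT) is measured after 30 min compound exposure, using AlphaScreen proximity beads; aurintricarboxylic acid titration serves as plate control.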

[9] = molecular target: Methanococcus maripaludis chaperonin (MmCpn) (UniProt Q6LX38); experiment: High-Throughput Screening for Modulators of Cytosolic Chaperonin Activity: MmCpn Primary Screen (AID 488978);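 note: 50 nM MmCpn enzyme hydrolysing 30 µM ATP at 37 °C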
How it was run: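 Measures ATPase turnover of the M. maripaludis chaperonin (50 nM final) against 30 uM ATP over 10 min at 37C, with compound added 5 min beforehand at room temperature. ADP is quantified by HTRF immunodetection.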

[10] = molecular target: Transient receptor potential cation channel subfamily V member 1 (Homo sapiens) (UniProt Q8NER1); experiment: HTS Assay for Compounds that Act as Enhancers of the Vanilloid Receptor 1 (AID 488979)
How it was run: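 TRPV1 cells loaded with Fluo-8 calcium dye; compound added and Ca2+ signal (ex 480/em 520 nm) followed 3 min, then capsaicin at EC20 added and read 2 more min to detect enhancement.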

[11] = molecular target: Thyrotropin receptor (Homo sapiens) (UniProt P16473); experiment: qHTS Assay for Antagonists of the Thyroid Stimulating Hormone Receptor (AID 488980); note: series mostly up to about 58 µM
How it was run: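 Cells expressing human TSHR (HEK293) are dispensed in HBSS/HEPES containing 70 uM RO 20-1724, compound is added, then TSH at EC80 (4 nM final). Antibody in lysis buffer follows, 30 minutes at room temperature before HTRF detection.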

[12] = molecular target: D(1A) dopamine receptor (Homo sapiens) (UniProt P21728); experiment: HTS Assay for Allosteric Agonists of the Human D1 Dopamine Receptor: Primary Screen for Agonists (AID 488981)
How it was run: (§1)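 Tetracycline-induced HEK293 Trex D1 cells with forced coupling to calcium, loaded with no-wash calcium dye; kinetic fluorescence read 180 s after compound addition for agonism, then a further 180 s after an EC20 dopamine challenge for potentiation.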

[13] = molecular target: D(1A) dopamine receptor (Homo sapiens) (UniProt P21728); experiment: HTS Assay for Allosteric Agonists of the Human D1 Dopamine Receptor: Primary Screen for Antagonists (AID 488983);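 note: calcium flux response to an EC80 dopamine challenge measured with no-wash dye; nearly all actives have a fitted effect of over 65% in size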
How it was run: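 In this primary screen, compounds are applied to calcium-dye-loaded HEK293 T-REx cells with force-coupled D1 expression induced overnight at 30 C. An EC80 of dopamine follows the 180 s compound phase, and calcium is monitored for a further 180 s.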

[14] = Validation screen for small molecules that induce genotoxicity in human embryonic kidney (HEK293T) cells expressing luciferase-tagged ELG1 (AID 493106)
How it was run: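 In this validation screen, increased ELG1-luciferase signal flags compounds causing genetic stress. HEK293T reporter cells are treated 16 hr (37 °C, 5% CO2), developed with ONE-Glo for 30 min at room temperature, and imaged on a CCD-based reader.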

[15] = molecular target: ATPase family AAA domain-containing protein 5 (Homo sapiens) (UniProt Q96QE3); experiment: Validation screen for small molecules that inhibit ELG1-dependent DNA repair in human embryonic kidney (HEK293T) cells expressing luciferase-tagged ELG1 (AID 493107);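 note: cells co-treated with the DNA-damaging agent 5-fluorouridine alongside compound; series mostly up to about 46 µM; inhibitors lower the ELG1-luciferase luminescence signal; nearly all actives have a fitted effect of over 70% in size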
How it was run: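 Compounds reducing 5-fluorouridine-driven ELG1-luciferase signal in HEK293T cells were scored; exposure lasted 16 hr at 37 °C with luminescence detected via ONE-Glo.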

[16] = molecular target: D(1A) dopamine receptor (Homo sapiens) (UniProt P21728); experiment: HTS Assay for Allosteric Agonists of the Human D1 Dopamine Receptor: Primary Screen for Potentiators (AID 488982)
How it was run: as §1

[17] = molecular target: Thyrotropin-releasing hormone receptor (Homo sapiens) (UniProt P34981); experiment: qHTS for Small Molecule Agonists and Allosteric Enhancers of Human TRH Receptor: Validation Screen for Agonists (AID 493127;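 active = calcium activation more than 3 SD above the typical response in the agonist read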;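 note: intracellular calcium rise by fluo-8 fluorescence before TRH EC20 addition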); conditions: TRH receptor agonist cell assay; at 2 µM; stronger effect = higher value
How it was run: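 Kinetic fluorescence assay of agonist-induced calcium release: overnight-plated TRHR cells, room-temperature fluo-8 loading, baseline then compound addition with per-second reads.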

[18] = molecular target: Chromobox protein homolog 1 (Homo sapiens) (UniProt P83916); experiment: qHTS Validation Assay for Inhibitors of HP1-beta Chromodomain Interactions with Methylated Histone Tails (AID 488953); note: nearly all actives have a fitted effect of over 50% in size; note: potency is the fitted concentration of half-maximal effect
How it was run: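 Compounds pinned into a preassembled complex of HP1-beta and trimethyl-K9 histone H3(1-18) biotin peptide (50 nM each; PBS pH 7.4, 0.01% Tween-20). After 30 min, bead-based AlphaScreen detection followed.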

Beta-2 adrenergic receptor (Homo sapiens), sequence (P07550 whole entry, looked up): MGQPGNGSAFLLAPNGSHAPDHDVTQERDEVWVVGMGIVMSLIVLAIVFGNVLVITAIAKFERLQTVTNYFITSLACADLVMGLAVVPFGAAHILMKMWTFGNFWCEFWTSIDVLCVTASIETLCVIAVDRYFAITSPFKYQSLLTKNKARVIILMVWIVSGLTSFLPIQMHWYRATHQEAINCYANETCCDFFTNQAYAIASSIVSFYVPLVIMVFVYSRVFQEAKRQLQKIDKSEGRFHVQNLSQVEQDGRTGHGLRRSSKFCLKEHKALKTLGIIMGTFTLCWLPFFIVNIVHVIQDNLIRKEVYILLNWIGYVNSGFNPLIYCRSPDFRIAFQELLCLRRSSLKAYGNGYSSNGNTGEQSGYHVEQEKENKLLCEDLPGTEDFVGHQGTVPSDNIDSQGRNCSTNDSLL
Thyrotropin-releasing hormone receptor (Homo sapiens), sequence (P34981 whole entry, looked up): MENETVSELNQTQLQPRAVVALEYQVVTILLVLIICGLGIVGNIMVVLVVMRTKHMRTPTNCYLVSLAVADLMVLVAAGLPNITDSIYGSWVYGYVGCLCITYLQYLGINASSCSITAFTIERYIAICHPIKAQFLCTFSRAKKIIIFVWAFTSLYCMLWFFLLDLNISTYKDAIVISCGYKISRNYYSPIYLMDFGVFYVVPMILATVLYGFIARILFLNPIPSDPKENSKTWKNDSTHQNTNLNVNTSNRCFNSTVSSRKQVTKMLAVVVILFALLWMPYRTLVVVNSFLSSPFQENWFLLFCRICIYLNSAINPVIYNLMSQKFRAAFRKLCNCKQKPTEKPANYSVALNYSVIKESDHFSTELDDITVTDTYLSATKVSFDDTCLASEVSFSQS
Flap endonuclease 1 (Homo sapiens), sequence (P39748 whole entry, looked up): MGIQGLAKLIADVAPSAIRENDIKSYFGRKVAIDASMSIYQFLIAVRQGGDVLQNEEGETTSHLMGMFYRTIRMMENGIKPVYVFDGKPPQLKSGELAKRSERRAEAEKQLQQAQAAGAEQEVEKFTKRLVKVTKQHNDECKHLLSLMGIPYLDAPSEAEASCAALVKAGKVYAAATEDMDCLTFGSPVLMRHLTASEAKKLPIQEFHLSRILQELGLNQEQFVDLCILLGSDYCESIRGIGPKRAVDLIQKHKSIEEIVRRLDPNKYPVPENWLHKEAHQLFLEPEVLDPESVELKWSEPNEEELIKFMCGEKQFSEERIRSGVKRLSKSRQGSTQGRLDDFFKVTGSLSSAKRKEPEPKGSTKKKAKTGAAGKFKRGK
Chromobox protein homolog 1 (Homo sapiens), sequence (P83916 whole entry, looked up): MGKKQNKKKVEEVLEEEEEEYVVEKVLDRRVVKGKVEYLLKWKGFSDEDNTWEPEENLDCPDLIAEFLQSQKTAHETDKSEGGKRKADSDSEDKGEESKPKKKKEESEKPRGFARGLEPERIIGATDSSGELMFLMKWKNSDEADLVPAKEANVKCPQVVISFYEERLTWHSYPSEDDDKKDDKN
Thioredoxin reductase 1, cytoplasmic (Rattus norvegicus), sequence (O89049 whole entry, looked up): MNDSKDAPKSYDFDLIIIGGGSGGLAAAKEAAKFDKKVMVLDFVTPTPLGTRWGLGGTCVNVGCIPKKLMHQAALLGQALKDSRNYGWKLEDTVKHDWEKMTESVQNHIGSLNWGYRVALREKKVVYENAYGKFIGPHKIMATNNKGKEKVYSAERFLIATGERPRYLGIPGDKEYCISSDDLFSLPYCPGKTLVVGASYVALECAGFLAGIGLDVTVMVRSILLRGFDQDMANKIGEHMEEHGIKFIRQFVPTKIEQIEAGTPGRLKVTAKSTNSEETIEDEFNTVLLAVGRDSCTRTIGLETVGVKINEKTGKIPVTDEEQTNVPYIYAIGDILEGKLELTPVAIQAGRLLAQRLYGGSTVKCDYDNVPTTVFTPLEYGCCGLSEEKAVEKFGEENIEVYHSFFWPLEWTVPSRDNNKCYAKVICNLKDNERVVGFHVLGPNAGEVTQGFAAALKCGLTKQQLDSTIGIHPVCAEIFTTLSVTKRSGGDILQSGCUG
D(1A) dopamine receptor (Homo sapiens), sequence (P21728 whole entry, looked up): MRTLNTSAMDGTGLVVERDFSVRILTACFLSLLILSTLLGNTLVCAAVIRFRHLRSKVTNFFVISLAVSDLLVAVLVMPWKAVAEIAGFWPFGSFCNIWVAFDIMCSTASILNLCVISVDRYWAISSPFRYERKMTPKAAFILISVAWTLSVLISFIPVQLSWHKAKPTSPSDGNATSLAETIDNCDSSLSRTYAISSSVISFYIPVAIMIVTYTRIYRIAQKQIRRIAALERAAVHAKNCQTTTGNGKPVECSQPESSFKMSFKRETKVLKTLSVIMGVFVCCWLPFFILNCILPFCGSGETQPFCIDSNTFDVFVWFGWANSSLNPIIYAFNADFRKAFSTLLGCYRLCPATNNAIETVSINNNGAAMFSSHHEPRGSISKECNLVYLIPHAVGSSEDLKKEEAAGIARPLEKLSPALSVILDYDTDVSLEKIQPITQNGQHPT
ATPase family AAA domain-containing protein 5 (Homo sapiens), sequence (Q96QE3 whole entry, looked up, the tested form may be a part): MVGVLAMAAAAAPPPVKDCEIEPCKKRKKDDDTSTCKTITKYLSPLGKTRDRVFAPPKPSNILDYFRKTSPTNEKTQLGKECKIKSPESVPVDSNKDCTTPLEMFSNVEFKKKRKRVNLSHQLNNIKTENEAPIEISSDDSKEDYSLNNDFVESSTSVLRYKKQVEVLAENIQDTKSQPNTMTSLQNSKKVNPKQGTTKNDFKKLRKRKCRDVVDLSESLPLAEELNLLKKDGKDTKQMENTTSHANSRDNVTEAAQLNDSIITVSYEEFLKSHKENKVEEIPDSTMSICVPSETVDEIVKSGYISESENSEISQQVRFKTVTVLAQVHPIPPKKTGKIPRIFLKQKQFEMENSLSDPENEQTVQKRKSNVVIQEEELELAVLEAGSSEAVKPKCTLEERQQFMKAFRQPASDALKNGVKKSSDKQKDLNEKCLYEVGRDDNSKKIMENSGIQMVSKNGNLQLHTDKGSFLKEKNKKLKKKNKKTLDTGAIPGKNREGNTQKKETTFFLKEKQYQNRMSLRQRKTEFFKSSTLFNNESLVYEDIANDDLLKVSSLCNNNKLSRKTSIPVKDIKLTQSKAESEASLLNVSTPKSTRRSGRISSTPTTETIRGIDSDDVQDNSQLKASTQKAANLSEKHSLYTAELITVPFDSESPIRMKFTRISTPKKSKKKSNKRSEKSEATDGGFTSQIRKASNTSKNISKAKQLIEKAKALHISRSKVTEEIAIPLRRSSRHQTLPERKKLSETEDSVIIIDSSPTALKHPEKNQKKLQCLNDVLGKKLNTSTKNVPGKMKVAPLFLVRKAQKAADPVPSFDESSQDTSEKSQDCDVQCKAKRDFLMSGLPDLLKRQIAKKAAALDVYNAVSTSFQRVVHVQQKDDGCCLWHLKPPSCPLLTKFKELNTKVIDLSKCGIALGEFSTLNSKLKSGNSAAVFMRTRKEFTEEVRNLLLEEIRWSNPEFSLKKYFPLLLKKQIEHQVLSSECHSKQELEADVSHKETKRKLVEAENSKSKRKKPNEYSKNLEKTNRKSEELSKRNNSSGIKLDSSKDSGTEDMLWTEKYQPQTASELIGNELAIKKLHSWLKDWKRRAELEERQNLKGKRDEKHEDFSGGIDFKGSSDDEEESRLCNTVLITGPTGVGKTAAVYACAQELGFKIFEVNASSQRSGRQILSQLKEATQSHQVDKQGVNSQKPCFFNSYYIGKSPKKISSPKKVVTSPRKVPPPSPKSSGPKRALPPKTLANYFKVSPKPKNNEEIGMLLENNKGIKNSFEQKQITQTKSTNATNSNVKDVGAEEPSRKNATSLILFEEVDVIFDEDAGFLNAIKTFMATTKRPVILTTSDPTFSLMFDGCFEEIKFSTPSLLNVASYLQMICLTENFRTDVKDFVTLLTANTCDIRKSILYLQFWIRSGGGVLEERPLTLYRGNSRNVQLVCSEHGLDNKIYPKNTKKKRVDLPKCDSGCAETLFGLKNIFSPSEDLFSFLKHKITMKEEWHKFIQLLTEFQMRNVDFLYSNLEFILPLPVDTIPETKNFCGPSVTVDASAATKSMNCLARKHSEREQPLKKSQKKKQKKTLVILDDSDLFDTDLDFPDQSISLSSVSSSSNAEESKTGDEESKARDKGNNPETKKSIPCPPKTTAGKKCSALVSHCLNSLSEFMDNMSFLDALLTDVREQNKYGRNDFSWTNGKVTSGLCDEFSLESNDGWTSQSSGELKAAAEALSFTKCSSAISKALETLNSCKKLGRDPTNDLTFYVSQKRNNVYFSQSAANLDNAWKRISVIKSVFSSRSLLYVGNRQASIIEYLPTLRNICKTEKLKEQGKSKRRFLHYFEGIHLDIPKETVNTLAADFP
Methanococcus maripaludis chaperonin (MmCpn), sequence (Q6LX38 1-543): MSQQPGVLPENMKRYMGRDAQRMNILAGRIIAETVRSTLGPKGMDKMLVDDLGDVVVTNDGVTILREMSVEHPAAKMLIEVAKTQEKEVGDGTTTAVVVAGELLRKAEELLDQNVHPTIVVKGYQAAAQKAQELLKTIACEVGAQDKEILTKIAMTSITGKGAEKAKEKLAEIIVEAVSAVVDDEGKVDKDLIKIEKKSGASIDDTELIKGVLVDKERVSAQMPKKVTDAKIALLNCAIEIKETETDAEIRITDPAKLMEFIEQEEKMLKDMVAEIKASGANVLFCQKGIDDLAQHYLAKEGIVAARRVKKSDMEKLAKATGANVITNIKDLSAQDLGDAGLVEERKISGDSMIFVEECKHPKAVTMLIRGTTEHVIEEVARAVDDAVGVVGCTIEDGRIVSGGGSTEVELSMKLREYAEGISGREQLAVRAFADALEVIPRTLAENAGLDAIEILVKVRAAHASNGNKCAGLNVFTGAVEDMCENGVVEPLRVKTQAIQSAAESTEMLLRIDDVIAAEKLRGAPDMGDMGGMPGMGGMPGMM

Row | Structure (SMILES) | outcome [1] | Potency [2] | Potency [3] | Potency [4] | outcome [5] | Potency [6] | Potency [7] | Potency [8] | outcome [9] | outcome [10] | outcome [11] | Potency [12] | Potency [13] | Potency [14] | Potency [15] | Potency [16] | activation [17] | Potency [18]
1 | O=C(O)c1cccnc1C(=O)O | inactive | inactive | inactive | inactive | inactive | inactive | inactive | inactive | inactive | inactive | inactive | inactive | inactive | inactive | inactive |  |  | 
2 | N=C(N)SCCc1cnc[nH]1 | inactive | inactive | inactive | inactive | inactive | inactive | inactive | inactive | inactive |  | inactive | inactive | inactive | inactive |  | inactive | -0.375% (inactive) | 
3 | COc1cc(CNC(=O)CCCCCCC(C)C)ccc1O | inactive | inactive | inactive | inactive | inactive | inactive |  | inactive | inactive |  | inactive | inactive | inactive | inactive | inactive | inactive | -5.38% (inactive) | inactive
4 | CCCCCCCCCCCCCCSCC(=O)O | inactive | inactive | inactive | inactive | inactive | inactive | inactive | 31.6 µM (active) and inactive | inactive |  | inactive | inactive |  | inactive | inactive | inactive | 0.688% (inactive) | 50.1 µM (active)
5 | CC(C)(C)c1cc(/C=C(\C#N)C(N)=S)cc(C(C)(C)C)c1O | inactive | inactive | 9.28 µM (active) | 8.28 µM (active) | inactive |  | inactive | 11.2 µM (active) | inactive | inactive | inactive |  |  | inactive |  | inactive | 10.6% (inactive) | 11.2 µM (active)
6 | CC(N)=O | inactive | inactive | inactive | inactive | inactive | inactive |  | inactive | inactive | inactive | inactive | inactive |  |  | inactive |  | 0.25% (inactive) | inactive
7 | CC1=C(C(=O)O)N2C(=O)[C@@H](NC(=O)C(N)C3=CCC=CC3)[C@H]2SC1 (stereo partly specified) | inactive | inactive | inactive | inactive | inactive | inactive |  | inactive | inactive | inactive | inactive | inactive | inactive | inactive | inactive | inactive |  | inactive
8 | O=C(O)CCC(=O)N1CCCC1C(=O)O (stereo unspecified) | inactive | inactive | inactive |  | inactive | inactive | inactive | inactive | inactive | inactive | inactive | inactive | inactive | inactive | inactive | inactive | -0.312% (inactive) | inactive
9 | O=c1oc(Cl)c(Cl)c2ccccc12 | inactive | inactive | inactive | inactive | inactive |  | inactive |  | inactive | inactive | inactive | inactive | inactive |  |  |  | -4.69% (inactive) | 
10 | CC(N)(Cc1ccc(O)cc1)C(=O)O (stereo unspecified) | inactive | inactive | inactive | inactive | inactive |  | inactive | inactive | inactive | inactive | inactive | inactive | inactive | inactive | inactive | inactive |  | inactive
11 | COc1cc(C(O)CO)ccc1O (stereo unspecified) | inactive | inactive | inactive | inactive | inactive |  | inactive | inactive | inactive | inactive | inactive | inactive | inactive | inactive | inactive |  |  | inactive
12 | C=C(C)C1CC=C(C(=O)O)CC1 (stereo unspecified) | inactive | inactive | inactive | inactive | inactive | inactive |  | inactive | inactive | inactive | inactive | inactive | inactive | inactive | inactive | inactive | 1.12% (inactive) | inactive
13 | O=S(=O)(c1cccc2c(Cl)cccc12)N1CCCNCC1 | inactive | inactive | inactive | inactive | inactive |  |  | inactive | inactive |  | inactive | inactive | inactive | inactive |  |  | 1.56% (inactive) | inactive
